Entries with a potency or affinity are not part of this list. Records with an inconclusive call do not appear. The source made the active and inactive calls.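 The calls were made as follows: active = signal loss with fitted half-maximal concentration at or below twice the top valid tested dose in every test run; inconclusive = runs disagree, flat 30 to 70% signal loss, or poor fit; inactive = all runs flat, opposite direction, or potency beyond limit.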

Experimental findings from PubChem BioAssay AID720697 (Broad Institute, 2013) are described below.

The nature of the test: general mammalian cell viability loss – inhibitor set, cherry-pick, set 2, cytotoxicity control for miR-122 modulator project, dose response (AID 720697). As to conditions: HEK293T viability, CellTiter-Glo luminescence, 48 h; series mostly up to 26 µM.
`C[C@H](CO)N1C[C@H](C)[C@@H](CN(C)Cc2ccc(-c3ccccc3)cc2)Oc2ncc(C#CCN(C)C)cc2C1=O`: the compound was called inactive.

For `CO[C@@H]1CN(C)C(=O)c2ccc(NC(=O)c3ccc(Oc4ccccc4)cc3)cc2OC[C@H](C)NC[C@H]1C`, the outcome was inactive. Consider `Cc1cnc(NC(=O)c2cc3c(C)nn(-c4ccccc4)c3s2)s1`, for which the compound was called inactive.

Turning to `C/C=C/c1ccc([C@H]2[C@@H](CO)N[C@@H]2CN(CC(C)C)C(=O)c2ccccn2)cc1`, the compound was classed as inactive.

Take `C[C@H](CO)N1C[C@H](C)[C@@H](CN(C)Cc2ccc(C(F)(F)F)cc2)Oc2ccc(NS(=O)(=O)c3ccc(Cl)cc3)cc2CC1=O`: the call was inactive.

As for `CCCC(=O)Nc1ccc2c(c1)C(=O)N(C)[C@H]1CC[C@H](CC(=O)NCCN3CCCCC3)O[C@@H]1CO2`, the compound was called inactive.

Turning to `C[C@@H]1CN([C@H](C)CO)S(=O)(=O)c2ccc(C3=CCCCC3)cc2O[C@@H]1CN(C)C(=O)Cc1ccncc1`, the outcome was inactive. As for `COc1ccccc1NC(=O)N1CCCCN2[C@H](CO)[C@H](c3ccc(C#CC4CCCC4)cc3)[C@H]2C1`, the call was inactive. The value for `Cc1ccccc1-c1ccc2c(c1)O[C@@H](CN(C)C(=O)Nc1ccc(F)cc1)[C@@H](C)CN([C@@H](C)CO)S2(=O)=O` was “inactive”.

As for `CCNC(=O)C[C@H]1CC[C@H]2[C@@H](COc3ccc(NS(C)(=O)=O)cc3C(=O)N2C)O1`, the call was inactive. For `CO[C@@H]1CN(C)C(=O)c2ccc(NC(=O)c3nc4ccccc4s3)cc2OC[C@H](C)N(Cc2cccnc2)C[C@H]1C`, the compound was classed as inactive. For `CN1C(=O)c2cc(NC(=O)Cc3ccccc3)ccc2OC[C@H]2O[C@H](CC(=O)O)CC[C@H]21`, the compound was classed as inactive.

With `CN1C[C@@H]2[C@H](c3ccccc31)[C@@H](CO)N2C(=O)Nc1ccccc1`, the outcome was inactive. Consider `Cc1ccc(-c2nnn(CC(=O)N(CC(=O)NCC3CCCO3)c3ccccc3)n2)o1` (stereo not drawn), for which the call was inactive. On to `COc1cccc(C(=O)Nc2ccc3c(c2)C(=O)N(C)[C@H]2CC[C@H](CC(=O)NCc4ccc(F)cc4)O[C@H]2CO3)c1`, for which the outcome was inactive. On to `COc1cccc(NC(=O)C[C@@H]2CC[C@@H]3[C@@H](COc4ccc(NS(=O)(=O)c5cccc(F)c5)cc4C(=O)N3C)O2)c1`, for which the call was inactive. As for `COc1ccc(S(=O)(=O)Nc2ccc3c(c2)CC(=O)N([C@@H](C)CO)C[C@@H](C)[C@H](CN(C)Cc2ccc(-c4ccccc4)cc2)O3)cc1`, the compound was called inactive.

`C/C=C/c1ccc([C@@H]2[C@@H](CO)N(C(C)=O)[C@H]2CN(C(=O)COC)C(C)C)cc1`: the compound was called inactive. The value for `CN1C(=O)c2cc(NC(=O)c3cccc(F)c3)ccc2OC[C@@H]2O[C@H](CC(=O)Nc3ccccc3)CC[C@H]21` was “inactive”.

With `CCCCN(CCCC)C(=O)CN(C)S(=O)(=O)c1ccc2c(c1)n(C)c(=O)c(=O)n2C`, the call was inactive.

Take `CN1C(=O)c2cc(NC(=O)c3ccc4c(c3)OCO4)ccc2OC[C@H]2O[C@H](CC(=O)O)CC[C@@H]21`: the call was inactive. Then `CC#CCCCC(=O)Nc1ccccc1C(=O)O`, with “inactive”; and `COc1cc(N)c(Cl)cc1NC(=O)c1ccccc1`, with “inactive”; and `N=c1n(CC(=O)c2ccc(Br)s2)c2ccccc2n1Cc1ccccc1`, with “inactive”. Consider `Cc1nn(C)cc1NC(=O)C[C@@H]1CC[C@H]2[C@@H](COc3ccc(NC(=O)Nc4cccc(Cl)c4)cc3C(=O)N2C)O1`, for which the result was inactive.

Take `O=C(COC(=O)c1ccccc1)Nc1cc(Cl)ccc1Oc1ccccc1`: the compound was classed as inactive. Take `C[C@H](CO)N1C[C@H](C)[C@@H](CN(C)CC2CCCCC2)OCCCC[C@H](C)Oc2ccc(NC(=O)Nc3cccc4ccccc34)cc2C1=O`: the compound was called inactive.

Regarding `COCC(=O)Nc1ccc2c(c1)C(=O)N(C)[C@@H]1CC[C@@H](CC(=O)NC3CCCC3)O[C@H]1CO2`, the compound was classed as inactive. As to `C[C@@H]1CN([C@H](C)CO)S(=O)(=O)c2ccc(C#Cc3ccccc3F)cc2O[C@@H]1CN(C)C(=O)Cc1ccncc1`, the call was inactive. As for `CN(C)CCCNC(=O)C[C@@H]1CC[C@@H]2[C@@H](COc3ccc(NC(=O)NC4CCCC4)cc3C(=O)N2C)O1`, the result was inactive. Consider `C[C@H](CO)N1C[C@H](C)[C@H](CN(C)C(=O)NC2CCCCC2)Oc2ncc(-c3cccc(C(F)(F)F)c3)cc2C1=O`, for which the compound was called inactive. For `CCN(C[C@@H]1[C@@H](c2ccccc2)[C@@H](CO)N1S(C)(=O)=O)C(=O)C1CC1`, the call was inactive. The value for `C[C@@H]1CN([C@@H](C)CO)C(=O)c2cc(NC(=O)Nc3cccc4ccccc34)ccc2O[C@@H](C)CCCCO[C@H]1CN(C)CC1CCCCC1` was “inactive”.
